From PubChem BioAssay AID720597 (Broad Institute, 2013)
Potency and affinity values are given separately.

Molecular target: NAD-dependent protein deacylase sirtuin-5, mitochondrial (Homo sapiens) (UniProt Q9NXA8)
Test: blockers of sirtuin-5 peptide desuccinylation – biochemical, fluorescence imaging, cherry-pick, set 6, dose response (AID 720597);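 further: lower AMC signal can also come from blocking the trypsin step; 0% = median of neutral control wells and -100% = median of positive control wells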
Details: Purified SirT5, succinyl-peptide-AMC/trypsin fluorescence; series mostly up to 15 µM; activity change, negative = inhibition: at the top concentration;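 active means fitted half-maximal dose no more than twice the top valid tested dose, for compounds that lower signal; inconclusive means fit invalid, or curve flat with activity between -70 and -30; inactive means potency past limit, curve flat within ±30, or signal increasing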

Sequence of NAD-dependent protein deacylase sirtuin-5, mitochondrial (Homo sapiens) (Q9NXA8 whole entry, looked up): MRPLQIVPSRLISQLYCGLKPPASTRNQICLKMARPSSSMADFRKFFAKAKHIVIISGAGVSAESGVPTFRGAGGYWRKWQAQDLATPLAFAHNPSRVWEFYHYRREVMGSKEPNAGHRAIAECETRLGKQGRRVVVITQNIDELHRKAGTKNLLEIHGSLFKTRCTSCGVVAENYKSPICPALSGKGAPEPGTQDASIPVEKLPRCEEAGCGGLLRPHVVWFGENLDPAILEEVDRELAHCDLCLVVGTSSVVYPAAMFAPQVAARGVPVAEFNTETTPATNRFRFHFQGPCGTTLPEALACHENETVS

Activity change, negative = inhibition, inactive:
C[C@H](CO)N1C[C@H](C)[C@@H](CN(C)Cc2ccccc2C(F)(F)F)OCc2ccccc2-c2ccccc2C1=O -29.4%
Cc1ccc(S(=O)(=O)Nc2ccc3c(c2)C(=O)N([C@H](C)CO)C[C@@H](C)[C@@H](CN(C)Cc2ccc(C(F)(F)F)cc2)OCCCC[C@H](C)O3)cc1 -3.28%
C[C@H]1CN([C@@H](C)CO)C(=O)c2ccccc2-c2ccccc2CO[C@H]1CN(C)Cc1ccc(F)cc1 -27.3% [at 16 µM]
C[C@H]1CN([C@@H](C)CO)C(=O)c2c(c3ccccc3n2C)-c2ccccc2CO[C@H]1CN(C)S(=O)(=O)c1ccc(F)cc1 -7.94%
CN(C)C(=O)c1cccc(-c2ccc([C@@H]3[C@H](CO)N4C(=O)CN(C(=O)C5CC5)C[C@@H]34)cc2)c1 7.57%
C[C@@H]1CN([C@@H](C)CO)C(=O)Cc2cc(NC(=O)Nc3ccccc3)ccc2O[C@H]1CN(C)S(=O)(=O)c1ccc(F)cc1 -30.5%
CCS(=O)(=O)N1CC(=O)N2[C@H](CO)[C@H](c3ccc(C4=CCCCC4)cc3)[C@@H]2C1 19.9%
COc1ccccc1NC(=O)N[C@H]1CC[C@H](CCNC(=O)c2ccc3c(c2)OCO3)O[C@@H]1CO -8.95%
CCCC#Cc1cnc2c(c1)C(=O)N([C@@H](C)CO)C[C@@H](C)[C@H](CN(C)S(=O)(=O)c1cccc(OC)c1)O2 11.7%
CN(C)C(=O)[C@H]1[C@H](CO)[C@H]2Cn3c(ccc(-c4ccc(F)cc4)c3=O)[C@@H]1N2CCc1ccccc1 8.22%
C[C@H](CO)N1C[C@H](C)[C@H](CN(C)Cc2ccccc2)Oc2cc(/C=C/c3ccccc3)ccc2S1(=O)=O -19.4%
COc1ccccc1NC(=O)N1CC(=O)N2[C@H](CO)[C@@H](c3ccc(C#CC4CC4)cc3)[C@H]2C1 -19.2%
O=C(C[C@@H]1CC[C@H](NS(=O)(=O)c2ccc(F)cc2)[C@H](CO)O1)N1CCN(c2ccccc2)CC1 -10.8%
C[C@H](CO)N1C[C@H](C)[C@@H](CN(C)S(=O)(=O)c2ccccc2)Oc2c(cccc2N(C)C)C1=O 2.92%
COc1ccc(S(=O)(=O)N(C)C[C@H]2OCCCC[C@H](C)Oc3ccc(NS(=O)(=O)c4ccc(C)cc4)cc3C(=O)N([C@@H](C)CO)C[C@@H]2C)cc1 -19.4%
COc1ccc(NC(=O)Nc2ccc3c(c2)C(=O)N([C@@H](C)CO)C[C@@H](C)[C@@H](CN(C)Cc2ccc(C(F)(F)F)cc2)O3)cc1 -1.17% [at 3.8 µM]
C[C@@H]1CN([C@@H](C)CO)C(=O)c2cc(NC(=O)Cc3cn(C)c4ccccc34)ccc2O[C@@H]1CN(C)Cc1ccc(Oc2ccccc2)cc1 -10.4%
C[C@@H]1CN([C@@H](C)CO)C(=O)c2cc(NC(=O)Cc3cn(C)c4ccccc34)ccc2O[C@H]1CN(C)Cc1ccc(Cl)c(Cl)c1 13.5%
Cc1ccc(-c2cnc3c(c2)C(=O)N([C@H](C)CO)C[C@H](C)[C@@H](CN(C)Cc2ccccc2F)O3)cc1 5.4%
CC(C)CC#Cc1ccc2c(c1)O[C@@H](CN(C)C(=O)C1CCCCC1)[C@@H](C)CN([C@H](C)CO)S2(=O)=O -8.59%
COc1ccc(NC(=O)N(C)C[C@@H]2Oc3cc(C#CCC(C)C)ccc3S(=O)(=O)N([C@@H](C)CO)C[C@H]2C)cc1 1.47%
C[C@@H]1CN([C@@H](C)CO)S(=O)(=O)c2ccc(C#Cc3ccccc3)cc2O[C@H]1CN(C)C(=O)C1CC1 5.11%
C[C@H]1CN([C@@H](C)CO)C(=O)c2cccc(NC(=O)CCCCCC(=O)Nc3ccccc3N)c2O[C@@H]1CN(C)Cc1ccc(Oc2ccccc2)cc1 -22.4%
C[C@@H]1CCCCO[C@H](CN(C)Cc2ccc(C(=O)O)cc2)[C@H](C)CN([C@H](C)CO)C(=O)c2cc(NS(=O)(=O)c3cccs3)ccc2O1 -13.8%
CC(C)CC#Cc1ccc2c(c1)O[C@H](CN(C)C(=O)C1CCCCC1)[C@@H](C)CN([C@H](C)CO)S2(=O)=O 9.78%
C[C@@H]1CN([C@@H](C)CO)S(=O)(=O)c2ccc(-c3cccc(F)c3)cc2O[C@@H]1CN(C)S(=O)(=O)c1ccc(F)cc1 -17.7%
CC(C)C#Cc1cnc2c(c1)C(=O)N([C@H](C)CO)C[C@@H](C)[C@H](CN(C)C(=O)CN1CCOCC1)O2 -20.8%
CCC(=O)N1C[C@H]2[C@@H](c3ccccc31)[C@@H](CO)N2Cc1cc(F)ccc1F 9%
Cc1ccc(S(=O)(=O)N(C)C[C@H]2OCc3ccccc3-c3c(n(C)c4ccccc34)C(=O)N([C@H](C)CO)C[C@H]2C)cc1 23.8%
CC(=O)N(C)C[C@@H]1Oc2ncc(-c3ccccc3C)cc2C(=O)N([C@H](C)CO)C[C@H]1C -1.22%
C[C@H](CO)N1C[C@H](C)[C@@H](CN(C)Cc2ccc(Cl)c(Cl)c2)Oc2ccc(NS(=O)(=O)c3ccccc3)cc2CC1=O -21%
C[C@@H]1CN([C@H](C)CO)C(=O)c2cc(Br)cnc2O[C@@H]1CN(C)Cc1cncnc1 -2.29% [at 13.5 µM]
C[C@H](O)C#Cc1ccc2c(c1)O[C@@H](CN(C)Cc1ccc(-c3ccccc3)cc1)[C@H](C)CN([C@H](C)CO)S2(=O)=O -26.5% [at 7.5 µM]
C[C@H](CO)N1C[C@H](C)[C@H](CN(C)S(=O)(=O)c2ccc(Cl)cc2)OCc2ccccc2-c2c(n(C)c3ccccc23)C1=O 25.5% [at 16 µM]
C[C@H]1CN([C@@H](C)CO)C(=O)c2ccccc2-c2ccccc2CO[C@H]1CN(C)Cc1ccccc1C(F)(F)F -22.2%
C[C@H]1CCCCO[C@H](CN(C)Cc2ccc(C(F)(F)F)cc2)[C@@H](C)CN([C@@H](C)CO)C(=O)c2cc(NS(=O)(=O)c3ccccc3)ccc2O1 0.872%
C[C@H](CO)N1C[C@H](C)[C@@H](CN(C)Cc2ccncc2)Oc2ncc(C#CCN(C)C)cc2C1=O -24.7%
CCCN(C)C[C@@H]1Oc2cc(-c3ccccc3OC)ccc2S(=O)(=O)N([C@H](C)CO)C[C@@H]1C 39%
O=C(Nc1cc(F)ccc1F)N1CC(=O)N2[C@H](CO)[C@@H](c3ccc(C#CC4CCCCC4)cc3)[C@@H]2C1 -9.84%
